According to PubChem BioAssay AID2289 (National Center for Advancing Translational Sciences (NCATS), 2010):
Out of some 340,000 compounds screened, about 3,300 (0.97%) were called active. About 9% were inconclusive and are not listed. The call rests on the fitted dose curve; in most records, active means well fitted inhibition curve with a large enough effect; inconclusive means small, poorly fitted or top-dose-only effect, or effect the other way; inactive means flat fitted curve, though single readings scatter. The list shows a part of the results.

Assay: qHTS Assay for Modulators of miRNAs and/or Inhibitors of miR-21; further: nearly all actives have a fitted effect of over 55% in size
Conditions: HeLa miR-21-FLuc reporter, luciferase luminescence, 48 h; actives lower the signal
Text: MLSCN Grant: 1 R21 NS059478-01 Assay Provider: Qihong Huang, The Wistar Institute NCGC Assay Overview: MicroRNAs (miRNAs) are endogenously encoded small (~20-25 nucleotides), nonprotein-coding RNAs that are involved in post-transcriptional repression of target messenger RNAs (mRNAs) (Le and Hannon, 2004). Estimated to be involved in the regulation of 30% of all protein-coding mRNAs (Filipowicz et al., 2008), miRNAs play a significant role in many biological processes including cellular differentiation and tissue development (Ghildiyal and Zamore, 2009).
NCGC Assay Protocol Summary: Reagents: HeLa cells stably expressing firefly luciferase (FLuc) under the control of a CMV promoter (upstream) and a miR-21 binding sequence directly downstream of the gene. These cells endogenously express miR-21. Control compounds used were compound C3 (provided by collaborator), N6-phenyladenosine (MP Biomedicals, 0215379625), and DMSO. Assay Summary: 6uL of HeLa miR-21-FLuc cells in assay buffer (DMEM, Invitrogen #21063-029; 10% FBS, HyClone #SH30071.03) were dispensed at 2000cells/well (3.3 x 10^5 cells/mL) into Greiner solid-white TC-treated 1536-well plates using a Multidrop Combi (Thermo Fisher Scientific). Plates were incubated for one hour at 37 degree Celsius, 95% humidity, 5% CO2. These assay plates were then treated with 23nL of compound or DMSO using a Kalypsys pin tool, which allows for delivery of a 24-point titration of each compound to the assay plate, with a final compound concentration ranging from approximately 40uM to 5pM. Assay plates were then incubated for 48 hours. After incubation, plates were allowed to come to RT for one hour prior to delivery of 3uL of 3X luciferase detection reagent. After a 15 minute incubation to allow for cell lysis, luciferase activity was measured using a ViewLux CCD imager (PerkinElmer), with an average exposure time of 2-12 seconds. Keywords: NIH Roadmap, MLPCN, MLSMR, qHTS, miR-21, microRNA, firefly luciferase, FLuc.
Potency means the concentration at half of the fitted maximal effect.

SMILES | Potency
CC(C)(C)n1cnc2cc(NC(=O)c3cccs3)ccc21 | 1.65 µM (active)
CCOc1ccc2nc(C(=O)N3CCCC(C)C3)sc2c1 (stereo not given) | 3.29 µM (active)
CCc1ccc(-n2nnc(-c3nc(-c4cccs4)no3)c2N)cc1 | 1.17 µM (active)
COc1ccc(-c2nnc(-c3ccc(C)cc3)o2)cc1 | 2.07 µM (active)
C/C(=N\O)c1ccc(N2C(=O)C3CC=C(Cl)CC3C2=O)cc1 (stereo not given) | 3.29 µM (active)
COc1ccc(-c2csc(C3=C(O)CN(CCCN4CCCC4=O)C3=N)n2)cc1OC | 16.5 µM (active)
COc1ccccc1C(=O)NC1=NC(c2ccc(Br)cc2)CC(=O)N1 (stereo not given) | 1.85 µM (active)
Cn1c(=O)c(/C=C/c2ccccc2)nc2ccccc21 | 2.07 µM (active)
Cc1ccc(C2=NNC3(CCOC(C)(C)C3)S2)cc1 (stereo not given) | 3.69 µM (active)
Cc1ccc(NC(=O)c2cnc3ccccc3n2)cc1C | 1.31 µM (active)
CCOC(=O)c1ccc(NC(=O)c2oc3ccc4c(c3c2C)C(=O)CC(C)(CC)O4)cc1 (stereo not given) | 0.208 µM (active)
COc1cc(OC)cc(C(=O)NCC(=O)OCc2nc3ccccc3s2)c1 | 0.464 µM (active)
Cc1ccc(OCC(=O)O/N=C(\N)c2ccccn2)cc1 | 3.29 µM (active)
C=CCNc1nc(Nc2ccccc2F)nc(OCC)n1 | 5.85 µM (active)
Cc1ccccc1NC(=O)c1ccc2[nH]c(C)c(C)c2c1 | 1.31 µM (active)
O=C(CSc1ncccc1-c1nc2ccccc2[nH]1)N1CCc2ccccc21 | 5.21 µM (active)
CCn1c(C)nc2cc(C(=O)NNC(=S)Nc3ccccc3)ccc21 | 0.927 µM (active)
N/C(=N\OC(=O)CSc1ccccc1)c1ccncc1 | 14.7 µM (active)
CN(C(=O)c1cccc(COc2ccc(Cl)cc2Cl)c1)c1ccccc1 | 2.61 µM (active)
CN1CCN(C(=O)c2cccc(COc3cc(Cl)ccc3Cl)c2)CC1 | 16.5 µM (active)
O=C(/C=C/c1ccc2c(c1)OCCCO2)c1ccccc1O | 2.07 µM (active)
COc1cc(OC)c2c(=O)cc(-c3ccccc3)oc2c1 | 6.56 µM (active)

SMILES | Potency
C1=Nc2ccccc2CN1c1ccccc1 | 5.85 µM (active)
O=[N+]([O-])c1ccc(/C=N/N2CCCCC2)cc1 | 5.21 µM (active)
O=C(OCC(=O)N1CCOCC1)c1ccccc1Cc1ccccc1 | 2.93 µM (active)
CC1SCC(NC(=O)c2ccc(Cl)cc2)CS1 (stereo not given) | 16.5 µM (active)
C#CCNC(=O)/C=C/c1ccc(OC)cc1 | 13.1 µM (active)
CCOC(=O)c1sc(-c2ccc(OC)cc2)cc1N | 0.927 µM (active)
O=C(Nc1ccccc1)c1ccc(-c2ccccc2C(F)(F)F)o1 | 13.1 µM (active)
CCOC(=O)CSc1nc2cc(OCC)ccc2cc1C#N | 4.65 µM (active)
O=C(NCC1CCCO1)c1cc(-c2ccccc2F)no1 (stereo not given) | 14.7 µM (active)
CCn1c(C)nc2cc(C(=O)NNC(=S)Nc3ccc(F)cc3)ccc21 | 8.26 µM (active)
Cc1cc(N(C)C)ccc1N=Nc1ccc2ncccc2c1 | 1.65 µM (active)
Cc1nnc(NC(=O)c2cc3ccccc3o2)s1 | 8.26 µM (active)
CCOc1ccc(N2Nc3n[nH]c(N)c3N2)cc1 | 16.5 µM (active)
COc1ccc(-c2nc(C#N)c(NC(C)C)o2)cc1 | 6.56 µM (active)
CN(C)S(=O)(=O)c1cccc(NC(=O)COC(=O)c2cc3ccccc3oc2=O)c1 | 6.56 µM (active)
CNc1nc(-c2ccc3c(c2)CCN3C(=O)c2ccccc2C)cs1 | 4.65 µM (active)
C/C(=N/NC(=O)c1ccoc1C)C12CC3CC(CC(C3)C1)C2 | 8.26 µM (active)
CCc1cc2cc(C(=O)Nc3ccc(F)cc3)sc2s1 | 1.65 µM (active)
O=C(NC(=O)c1ccc(Cl)cc1)OC1CCCCC1 | 16.5 µM (active)
COc1cccc(N=Nc2c(N)[nH][nH]c2=O)c1 | 7.36 µM (active)
COCCNC(=O)c1ccc2c(c1)ncn2-c1ccc(F)c(F)c1 | 16.5 µM (active)
CCCNc1ccc(C(=O)OCC)cc1[N+](=O)[O-] | 16.5 µM (active)

SMILES | Potency
CCCC(=O)Nc1ccc(NC(=O)C23CC4CC(CC(C4)C2)C3)cn1 | 18.5 µM (active)
O=C(Nc1nnc(SCc2c(Cl)cccc2Cl)s1)C1CCCO1 (stereo not given) | 18.5 µM (active)
Cc1c(/C=C/C(=O)c2ccccc2O)cnn1C | 3.69 µM (active)
COc1ccccc1NC(=O)Nc1ccc(N2CCOCC2)cc1 | 8.26 µM (active)
O=C(c1ccc(-c2ccc([N+](=O)[O-])cc2Cl)o1)N1CCOCC1 | 10.4 µM (active)
Cc1ccccc1CSc1ccc(-c2ccc3c(c2)OCO3)nn1 | 14.7 µM (active)
Cc1cccc2nc(CSc3nc4ccccc4o3)cn12 | 18.5 µM (active)
Cc1cccc(C)c1Nc1nnc(SCc2nc3ccccc3s2)s1 | 4.65 µM (active)
Brc1c(CSc2nnc(-c3ccco3)o2)nc2ccccn12 | 11.7 µM (active)
O=c1oc2cc(O)ccc2cc1-c1nnc(Nc2ccccc2F)s1 | 0.369 µM (active)
COc1cc2c(cc1OC)CN(c1ncccc1[N+](=O)[O-])CC2 | 18.5 µM (active)
Cc1ccc(-c2nc3ccccc3s2)cc1NC(=S)NC(=O)/C=C/c1ccco1 | 10.4 µM (active)
Cc1c(C(=O)N(CCO)Cc2ccccc2)oc2c(F)cccc12 | 13.1 µM (active)
c1ccc(Cn2nc(-c3ccccc3)nc2-c2ccccc2)cc1 | 16.5 µM (active)
Cc1cccc(NC(=O)c2cc(-c3cc(C)ccc3O)n[nH]2)c1 | 1.04 µM (active)
COc1ccccc1NC(=O)C/C(C)=N/NC(=O)c1ccccn1 | 1.85 µM (active)
CCOc1ccc(N/C=C/C(=O)c2ccc(OC)c(OC)c2)cc1 | 9.27 µM (active)
Cc1ccc(C(=O)Cn2nnc3ccccc32)cc1C | 1.31 µM (active)
O=C1/C(=C/c2ccco2)CCc2ccccc21 | 18.5 µM (active)
Cc1ccc2nc(-c3ccc(C)c(NC(=O)CSc4ccc(Cl)cc4)c3)oc2c1 | 2.07 µM (active)
COc1ccccc1NC(=O)c1ccc2c(c1)OCO2 | 3.29 µM (active)
